Screening results (PubChem BioAssay)
Many of the other results were omitted from the sample, so hits are more common in it than they were.
mHTT-CaM PPI inh – disrupts binding of mutant huntingtin to calmodulin; AlphaScreen His-mHTT/GST-CaM binding, luminescence; 3.6% of 190,000 active; inhibition, % at 15 µM;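 further: 0% = both proteins with DMSO and 100% = one protein alone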
Target sequence (P42858 whole entry, looked up, stated change not applied): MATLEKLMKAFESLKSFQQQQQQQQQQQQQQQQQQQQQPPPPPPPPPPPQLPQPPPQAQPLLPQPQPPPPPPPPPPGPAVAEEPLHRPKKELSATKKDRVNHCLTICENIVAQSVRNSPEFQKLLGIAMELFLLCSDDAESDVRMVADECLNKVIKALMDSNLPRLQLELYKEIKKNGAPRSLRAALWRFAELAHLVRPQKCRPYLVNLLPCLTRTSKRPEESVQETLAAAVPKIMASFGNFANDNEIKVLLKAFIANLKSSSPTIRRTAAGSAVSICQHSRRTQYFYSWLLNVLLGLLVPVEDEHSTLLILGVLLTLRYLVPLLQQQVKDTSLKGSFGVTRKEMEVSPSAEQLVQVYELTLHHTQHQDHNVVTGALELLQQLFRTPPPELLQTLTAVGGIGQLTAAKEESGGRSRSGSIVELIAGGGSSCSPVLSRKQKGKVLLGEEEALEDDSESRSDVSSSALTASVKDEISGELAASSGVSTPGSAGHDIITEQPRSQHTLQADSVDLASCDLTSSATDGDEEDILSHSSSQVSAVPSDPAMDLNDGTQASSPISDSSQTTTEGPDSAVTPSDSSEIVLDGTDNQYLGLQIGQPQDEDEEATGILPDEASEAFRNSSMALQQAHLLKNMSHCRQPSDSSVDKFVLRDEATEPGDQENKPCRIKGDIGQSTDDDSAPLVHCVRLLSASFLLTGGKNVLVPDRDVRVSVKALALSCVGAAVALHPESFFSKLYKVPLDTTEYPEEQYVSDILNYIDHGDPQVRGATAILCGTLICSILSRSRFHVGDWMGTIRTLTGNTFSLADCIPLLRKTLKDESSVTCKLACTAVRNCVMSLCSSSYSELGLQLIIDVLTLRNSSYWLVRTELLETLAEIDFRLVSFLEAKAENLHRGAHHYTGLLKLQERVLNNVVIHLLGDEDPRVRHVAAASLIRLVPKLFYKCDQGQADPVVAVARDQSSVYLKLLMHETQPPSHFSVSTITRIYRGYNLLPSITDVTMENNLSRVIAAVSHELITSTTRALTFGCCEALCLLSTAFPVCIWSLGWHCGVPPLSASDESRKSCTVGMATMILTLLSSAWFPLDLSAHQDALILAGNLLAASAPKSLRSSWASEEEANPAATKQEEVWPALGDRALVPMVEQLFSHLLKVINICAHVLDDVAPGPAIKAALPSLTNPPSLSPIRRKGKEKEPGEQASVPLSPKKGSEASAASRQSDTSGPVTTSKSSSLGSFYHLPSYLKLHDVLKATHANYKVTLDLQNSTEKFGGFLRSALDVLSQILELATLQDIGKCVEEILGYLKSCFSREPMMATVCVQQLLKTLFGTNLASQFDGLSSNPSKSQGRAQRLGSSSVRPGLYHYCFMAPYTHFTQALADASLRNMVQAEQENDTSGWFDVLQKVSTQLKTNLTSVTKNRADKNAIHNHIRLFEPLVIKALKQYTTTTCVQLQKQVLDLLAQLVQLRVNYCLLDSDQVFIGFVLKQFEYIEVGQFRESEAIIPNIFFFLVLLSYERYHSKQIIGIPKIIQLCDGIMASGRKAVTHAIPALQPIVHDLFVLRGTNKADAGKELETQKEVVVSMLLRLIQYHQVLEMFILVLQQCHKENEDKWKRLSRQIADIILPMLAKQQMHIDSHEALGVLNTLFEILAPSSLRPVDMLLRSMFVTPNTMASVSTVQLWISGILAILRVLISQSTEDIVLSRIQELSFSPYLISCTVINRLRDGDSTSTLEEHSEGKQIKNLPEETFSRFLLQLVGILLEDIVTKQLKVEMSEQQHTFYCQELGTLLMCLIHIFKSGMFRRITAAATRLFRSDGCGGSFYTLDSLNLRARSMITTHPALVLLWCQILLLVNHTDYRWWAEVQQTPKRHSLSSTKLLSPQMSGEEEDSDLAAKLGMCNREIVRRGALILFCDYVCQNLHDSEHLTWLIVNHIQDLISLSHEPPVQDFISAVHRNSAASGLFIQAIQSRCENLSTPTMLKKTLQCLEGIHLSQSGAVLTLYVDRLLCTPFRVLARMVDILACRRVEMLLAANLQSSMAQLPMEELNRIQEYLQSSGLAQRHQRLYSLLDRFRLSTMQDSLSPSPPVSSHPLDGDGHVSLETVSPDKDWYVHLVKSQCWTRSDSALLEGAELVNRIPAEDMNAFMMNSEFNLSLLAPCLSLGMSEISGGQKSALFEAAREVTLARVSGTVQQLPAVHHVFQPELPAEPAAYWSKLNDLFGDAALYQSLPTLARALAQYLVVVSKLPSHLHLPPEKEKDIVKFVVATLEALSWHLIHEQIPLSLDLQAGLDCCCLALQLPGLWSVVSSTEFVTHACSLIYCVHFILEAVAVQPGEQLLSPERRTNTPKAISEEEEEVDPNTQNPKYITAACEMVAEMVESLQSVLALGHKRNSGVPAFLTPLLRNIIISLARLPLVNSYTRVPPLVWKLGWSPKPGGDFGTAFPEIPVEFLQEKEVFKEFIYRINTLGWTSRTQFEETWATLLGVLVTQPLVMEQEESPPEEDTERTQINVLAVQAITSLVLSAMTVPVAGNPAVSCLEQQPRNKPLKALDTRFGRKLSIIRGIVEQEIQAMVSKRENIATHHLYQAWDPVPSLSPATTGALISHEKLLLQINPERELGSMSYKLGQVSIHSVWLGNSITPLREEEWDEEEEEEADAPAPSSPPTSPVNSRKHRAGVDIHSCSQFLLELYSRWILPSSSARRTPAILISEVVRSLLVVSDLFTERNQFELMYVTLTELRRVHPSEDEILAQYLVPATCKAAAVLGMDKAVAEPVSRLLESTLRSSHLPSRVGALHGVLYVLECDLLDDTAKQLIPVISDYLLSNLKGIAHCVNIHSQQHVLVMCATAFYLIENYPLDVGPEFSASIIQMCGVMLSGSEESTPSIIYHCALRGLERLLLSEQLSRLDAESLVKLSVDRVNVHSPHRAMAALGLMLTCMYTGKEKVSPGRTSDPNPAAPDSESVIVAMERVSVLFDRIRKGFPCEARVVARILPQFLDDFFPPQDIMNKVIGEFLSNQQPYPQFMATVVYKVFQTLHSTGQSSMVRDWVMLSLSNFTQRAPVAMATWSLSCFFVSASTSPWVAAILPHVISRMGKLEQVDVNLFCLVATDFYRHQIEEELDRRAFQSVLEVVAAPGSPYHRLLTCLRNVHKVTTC
Pf apPOL inh – Pf-apPOL DNA polymerase inhibition; 0.25% of 210,000 active; Recombinant Pf-apPOL, molecular beacon fluorescence, 1.5 h; inhibition, % at 10 µM; AID 1794808
Starred values were filed as active, the others as inactive; i = inactive; nt = no result shown. No stated cut-off is given here; in the data, active means inhibition above about 50%; inactive means the rest.

SMILES	mHTT-CaM PPI inh	Pf apPOL inh
CN(C)c1cccc(C(=O)N2CCC(n3cnc4ccc(F)cc43)CC2)c1	51*	-3
Cc1ccccc1-n1c(CCC(=O)O)ccc1-c1cccs1	19	-3
CC(=O)c1ccc(NS(=O)(=O)c2ccc(N/C=C/C(=O)c3cccs3)cc2)cc1	2	60*
CCn1c(-c2cc(NC(=O)C3CC3)n[nH]2)cc2c(OC)cccc21	50*	-5
CCc1ccc(-n2c(C)nc3cc(C(=O)NC(C)CC)ccc32)cc1 (centres undefined)	14	-7
O=C(N=S1CCC2(C1)OCCO2)c1cc(C(F)(F)F)cc(C(F)(F)F)c1 (centres undefined)	nt	75*
COc1ccc(/C=C2\C(C)=C(C#N)c3nc(N)c(C#N)c(C)c32)cc1OC	29	-7
O=C(c1cc(F)cc(F)c1)N1CCC(c2cnn(-c3ccc(F)cc3)c2)CC1	-10	-2
CC(=O)N(C1=C(N2CCCCC2)C(=O)c2ccccc2C1=O)c1cccc(F)c1	16	-10
Cc1ccc(C(=O)Nc2ccc(N3CCCCC3)cc2)c(Cl)c1	31	-3
CCOC(=O)C1C(=O)C=C(c2cccc(NS(C)(=O)=O)c2)CC1c1ccccc1F (centres undefined)	2	3
O=C(O)c1cc(-n2cccc2)ccc1Cl	72*	18
CCC(=O)Nc1cccc(NC(=O)c2sc3ccccc3c2Cl)c1	56*	-10
O=C(Nc1nccs1)c1ccc2c(c1)OCO2	-4	-11
COc1cc(OC)cc(C2=Cc3ccc(OC)cc3C(CC(C)=O)N2c2ccc(-c3cncnc3)cc2)c1 (centres undefined)	37	-4
O=C(O)c1ccccc1C=NNc1cc(Cl)ccc1Cl	nt	6
CCCCC[C@H]1CN(CCc2ccccc2)C(=O)[C@@H]1CC(=O)NCc1ccc(OC)cc1	75*	-5
O=C1CC(C(=O)N2CCCCC2)CN1CCc1ccccc1 (centres undefined)	-5	-10
CCN(CC)C(=O)CC[C@H]1CC[C@]2(CCCN(Cc3cccs3)C2)O1	-4	-5
CCC(Sc1nnnn1-c1ccccc1)C(=O)Nc1nc2ccccc2s1 (centres undefined)	52*	-6
O=C(CNC1=NCCC1)c1ccc(Br)cc1	0	1
Cc1nc(C(=N)NC(=O)c2ccc(OC(F)(F)F)cc2)cs1	nt	-9
O=C(Nc1cccc2cccnc12)c1ccc(Cl)cc1Cl	-8	-5
O=C(C1c2ccccc2Oc2ccccc21)N1CCN(c2ncccn2)CC1	2	0
CC(=O)N1N=C(c2c(-c3ccccc3)c3cc(Cl)ccc3[nH]c2=O)CC1c1ccccc1F (centres undefined)	18	-2
SMILES	mHTT-CaM PPI inh	Pf apPOL inh
O=C1NC(c2ccc(Br)cc2)=C(c2ccccc2)C1=O	53*	-3
CCc1cc2nn(CC#N)c(=O)n2c(C(C)C)n1	-20	1
O=C(Nc1nc2ccccc2s1)C1CC(=O)N(c2ccc(Br)cc2)C1 (centres undefined)	60*	1
Cc1ccc(-c2ccc(CN3C(C)C(=O)N(Cc4cn(CC5CCCCC5)nn4)CCS3(=O)=O)cc2)cc1 (centres undefined)	30	-7
O=C(c1ccccc1)c1ccc(N2CCN(C(=O)c3ccccc3F)CC2)c(F)c1	-4	4
Cc1nc(N)sc1-c1csc(Nc2ccccc2)n1	89*	0
COc1cccc(C=C2Oc3c(ccc4c3CN(Cc3ccccn3)CO4)C2=O)c1OC	100*	-92
COc1ccc(-c2c(C)oc3c(CN4CCCCCC4)c(O)ccc3c2=O)cc1	0	-12
O=C(CN1CCC2(CC1)N=C(c1cccc(F)c1)C(=O)N2)Nc1ccc(F)c(F)c1	0	7
COc1ccc2cc(C(=O)NC(C)=O)c(=Nc3ccc(C(F)(F)F)cc3)oc2c1	3	66*
COc1ccc(C2=N/C(=C\c3sccc3C)C(=O)O2)c(Cl)c1	4	-3
COc1ccc(CNC(=O)c2ccnc(N3CCNC(c4ccccc4)C3)c2)c(OC)c1 (centres undefined)	47	-1
CCOCC(=O)N1CCCC(c2ccnc(Nc3ccc(C)cc3)n2)C1 (centres undefined)	38	-3
Cc1oc(C2CCN(C(=O)Nc3ccc4c(c3)OCCO4)CC2)nc1C(=O)N(C)C	-2	0
COc1ccc(OC)c(C2SCCN2S(=O)(=O)c2ccc(Cl)cc2)c1 (centres undefined)	1	-4
CCOc1c(Br)cc(C2Nc3ccc([N+](=O)[O-])cc3C3C=CCC32)cc1OC (centres undefined)	58*	-5
Cc1c(Cl)c(C)c([N+](=O)[O-])c(O)c1C=Nc1cccc(O)c1	76*	1
COc1ccc(NC(=O)CCC2CCCN(c3cc(NC4CC4)ncn3)C2)c(OC)c1 (centres undefined)	60*	-8
O=C(Nc1ccccc1C(F)(F)F)N1CCC2(CC1)Nc1ccccc1-n1cccc12	36	0
Cn1nc(C(=O)NCc2ccc(Cl)cc2)c2c1CCN(C(=O)c1ccco1)C2	5	5
CCC(C)NC(=O)c1sc2ncn(CC(=O)Nc3cccc(C(F)(F)F)c3)c(=O)c2c1C (centres undefined)	99*	0
O=C(c1ccc(OCC2CCCN(C(=O)c3ccccc3Cl)C2)cc1)N1CCCCC1 (centres undefined)	14	-2
COc1ccc2c(c1)CC/C2=N\OC(=O)c1ccc(OC)c(OC)c1	i	0
COc1ccc(C(=O)N2N=C(c3ccc(Br)cc3)CC2(O)C(F)(F)F)cc1 (centres undefined)	24	2
O=C(NCCc1ccc(Cl)cc1)c1cc(-c2cccnc2)nc2ccccc12	58*	-7
SMILES	mHTT-CaM PPI inh	Pf apPOL inh
COc1cc(Nc2ncc3c(n2)CCN(Cc2cccc(OC)c2OC)C3)cc(OC)c1	30	-6
Nc1c(Br)cc(O)c2c1C(=O)c1ccccc1C2=O	83*	-6
CC1CCC2(CC1)N=C(c1ccccc1)C(=O)N2CC(=O)Nc1cccc(Cl)c1 (centres undefined)	70*	-6
COc1cccc(NC(=Nc2nc(C)cc(C)n2)NC(=O)Nc2ccc(Cl)cc2)c1	0	20
O=C(Nc1ccc(-c2nc3ccccc3s2)cc1)c1cnccn1	-1	-7
CCN1C(=O)C(C)(C(=O)NC2CCCCCC2)Oc2cccnc21 (centres undefined)	-2	-6
COc1ccc(CNc2cc(-c3ccccc3)ccc2OC)cc1O	76*	-5
O=C(c1ccc(Cl)cc1)N1CCN(c2ccc(Cl)cc2[N+](=O)[O-])CC1	40	-2
O=C(Nc1ccccc1C#Cc1ccccc1)c1cccnc1	9	-3
CN(C)c1ccc(NC(=O)Nc2cn(C)c3ccccc23)cc1	56*	2
CCc1nc(-c2c(C)cc(C)nc2NC(=O)c2ccc(F)cc2F)no1	0	-2
COCCn1cc2c3c(cccc31)CN(C(=O)c1ccc(F)cc1F)CC2	45	-3
Clc1ccc2c(c1)C1CC(c3cccs3)=NN1C1(CCCC1)O2 (centres undefined)	78*	-6
COCCCNC(=O)C1CCN(Cc2cc3ccccc3n2Cc2ccc(C)cc2)CC1	76*	-4
Cc1cc(C)cc(C(=O)Nc2cccn3nc(C(C)C)nc23)c1	-16	2
Cc1ccc(C)c(-c2cncc(C(=O)NCC3CCCO3)c2)c1 (centres undefined)	-3	-5
CCOCCCNC(=O)CN1C(=O)/C(=C/c2cccc(Cl)c2)Sc2ccccc21	8	-1
Cc1cccc(C(=O)Nc2nnc3ccccn23)c1	22	-7
CC1CCN(CC2CCN(S(=O)(=O)c3ccccc3F)CC2)CC1	2	0
O=S(=O)(N1CCOCC1)N1CCN(CC(O)COc2ccc3c(c2)CCC3)CC1 (centres undefined)	10	nt
